# High-throughput results deposited in PubChem BioAssay by several laboratories.
# NR1D1 modulator: modulates human Rev-erb alpha binding to DNA; P20393; activity, % at 10 µM; 0.79% of 370,000 active; Rev-erbα–FITC-DNA binding, fluorescence polarization, 90 min;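 active means activity above about 14%, limit read from the data; passing the limit was not always enough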;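 further: 0% = DMSO wells with 35 nM protein and 100% = DMSO wells with 750 nM protein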
# EP2 mod: modulates human prostaglandin E2 receptor EP2 signaling | 0.83% of 260,000 active | EP2-expressing cells, cAMP HTRF FRET, PGE2 co-stimulation | induction, % at 25 µM;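 active means compounds whose cAMP rise, as percent of the full-agonist control response, exceeds 60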;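 further: rat C6 glioma line stably carrying human EP2 under a CMV promoter; the protocol text gives 20 µM as final concentration; 100% = response of wells given 1 µM PGE2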
# Target sequence (P43116 whole entry, looked up): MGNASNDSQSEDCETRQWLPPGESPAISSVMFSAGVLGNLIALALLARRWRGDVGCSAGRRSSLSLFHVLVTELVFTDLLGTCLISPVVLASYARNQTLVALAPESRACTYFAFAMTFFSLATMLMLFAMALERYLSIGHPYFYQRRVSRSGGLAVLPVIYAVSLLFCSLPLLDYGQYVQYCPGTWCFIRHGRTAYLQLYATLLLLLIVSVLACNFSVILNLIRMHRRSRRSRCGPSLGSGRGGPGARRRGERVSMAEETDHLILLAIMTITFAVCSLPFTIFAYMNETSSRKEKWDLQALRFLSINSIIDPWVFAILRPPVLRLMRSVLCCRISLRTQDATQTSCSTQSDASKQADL
# RAM inhibit: blocks the yeast RAM network. S. cerevisiae dse1pr::URA3 reporter, 5-FOA growth OD615, 2 d; analog-sensitive cbk1-as2 kinase mutant strain. inhibition, % at 50 µM. 1.8% of 190,000 active. AID 868;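 active means inhibition above a set limit, 3 SD over mean compound inhibition, cut at about 8.4% in these data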;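 further: 0% = DMSO-only wells with no growth and 100% = 10 µM 1-NA-PP1 full growth; inhibition rescues growth on 5-FOA so higher OD means more RAM inhibition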
# SKN-1 block: blocks SKN-1 activity in C. elegans | C. elegans VP596 Pgst-4::GFP/RFP ratio, acrylamide-induced, 24 h | 0.49% of 360,000 active | AID 624304 | inhibition, % at 21.8 µM;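 active means interference check ratio from 0.5 to 1.5 plus GFP to RFP signal ratio inhibition reaching or exceeding a fixed threshold, cut at about 30% in these data, passing the limit was not always enough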
# PG9 binder: PG9 antibody binding by small molecule; TR-FRET gp120-PG9 antibody binding; inhibition, % at 6.7 µM; 0.43% of 360,000 active; AID 624416; in the data active means inhibition above about 8.5%
# PGE2 EP2 inh: blocks the human prostaglandin E2 receptor EP2; P43116; 0.52% of 260,000 active; C6 glioma cells expressing human EP2, cAMP TR-FRET; cells stimulated with saturating PGE2; inhibition, % at 25 µM;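 active means percent inhibition above 40 after rounding to a whole number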;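 further: rat C6 glioma host cells with rolipram phosphodiesterase inhibitor present; the protocol text gives 20 µM as final concentration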
# The depositor's hits bear a star; x = no result given. Hits are enriched below; roughly 2.9% of the tested compounds scored in any of these assays.
SMILES,NR1D1 modulator,EP2 mod,RAM inhibit,SKN-1 block,PG9 binder,PGE2 EP2 inh
CCn1c2cc(C)oc2c2cnn(Cc3ccccc3C(F)(F)F)c(=O)c21,x,81*,x,x,x,x
CC[C@@H](C(=O)n1nc(C)cc1C)[C@H](NS(=O)(=O)c1ccc(C)cc1)c1ccccc1,-1,43,10.0*,21,1,20
CCn1c(C)c(C)c2cc(C(=O)NCCN3CCOCC3)ccc21,0,x,x,3,-2,x
O=C(CNc1ccc(C(F)(F)F)cc1[N+](=O)[O-])OCC(=O)c1ccccc1,2,16,11*,5,-1,14
CN(C(=O)c1ccco1)c1nc(-c2ccccc2)cs1,0,x,x,40*,-1,x
O=C(CSc1cc(Cl)ccc1Cl)NCC(=O)Nc1ccc(F)c(F)c1F,3,25,9.4*,7,0,7
CC(C)(C)OC(=O)NCCc1nnc(SCc2ccc(Cl)cc2Cl)o1,5,2,0,6,-1,8
CC(=O)Nc1nc(C)c(C(=O)Nc2nnc(C)s2)s1,x,-16,x,x,x,11
CCOc1ccc2[nH]c(=O)c(CN(Cc3nnnn3C3CCCCC3)C3CCCCC3)cc2c1,x,58,x,x,x,11
OC(CN1CCC(O)(c2ccccc2F)CC1)c1ccccc1 (configuration not stated),x,-47,x,x,x,5
Cc1cccc(NC2=C/C(=N/S(=O)(=O)c3cccs3)c3ccccc3C2=O)c1,-3,-67,6,14,-2,28
COc1ccc(NC(=O)/C=C/C(=O)O)c(OC)c1,3,75*,x,-1,-2,3
COc1ccc(OCC(=O)Nc2sc3c(c2C(=O)NCC2CCCO2)CCC3)cc1 (configuration not stated),-1,0,9.0*,13,1,10
CC1(C)CC(N(Cc2cccnc2)CC2CCOC2)CC(C)(C)N1 (configuration not stated),x,-3,x,x,x,5
CCOC(=O)CSCC(=O)N1N=C(c2cccs2)CC1c1ccc(F)cc1 (configuration not stated),7,25,3,4,-3,5
CCOc1ccc2[nH]cc(NC(=O)NCC3CCCO3)c(=O)c2n1 (configuration not stated),x,-47,x,x,x,6
Cc1ccc(S(=O)(=O)CCSc2nc(C)cc(C(F)(F)F)c2C#N)cc1,7,11,10*,20,1,5
COc1cccc(-c2nnc(SCC(=O)N3CCCc4ccccc43)o2)c1,0,-8,8.5*,10,0,11
Fc1ccc(-c2csc3ncnc(N4CCc5ccccc5C4)c23)cc1,4,64*,9.1*,3,0,6
CCOC(=O)c1c(-c2ccc(C)cc2)csc1NC(=O)CC,x,78*,x,x,x,6
O=C(/C=C/c1ccccc1)NC(=S)NNC(=O)CCN1CCCCC1,x,-18,x,x,x,14
COc1ccccc1OCCOc1ccc(C(=O)c2ccccc2)cc1,2,-39,10.0*,-3,1,6
COc1ccc2cc(C#N)c(SCC(=O)NCCc3ccc(OC)c(OC)c3)nc2c1,x,19,x,x,x,20
COc1ccc2cc(CN(Cc3ccccc3)Cc3nnnn3C3CCCCC3)c(=O)[nH]c2c1,x,75*,x,x,x,6
COc1ccccc1C1(O)CCCN(C(=O)COc2ncnc3ccccc23)C1 (configuration not stated),x,-11,x,x,x,9
SMILES,NR1D1 modulator,EP2 mod,RAM inhibit,SKN-1 block,PG9 binder,PGE2 EP2 inh
COc1ccc(S(=O)(=O)N2CCCC(C(=O)NCC3CCCCC3)C2)cc1 (configuration not stated),x,18,x,x,x,14
Cc1ccc(C(=O)NC(=S)Nc2ccccc2C(F)(F)F)c(C)c1,1,50,5,32*,2,11
CCOc1ccc(Cl)cc1S(=O)(=O)N1CCN(c2ccc(F)cc2)CC1,-4,-23,9.0*,20,0,9
O=[N+]([O-])c1cccc(-c2c(-c3ccccc3)ncc3cc(F)ccc23)c1,-6,x,x,37*,0,x
CN(C)S(=O)(=O)c1ccc(C(=O)OCC(=O)c2ccc(OC(F)F)cc2OC(F)F)cc1,6,-30,11*,-1,-1,15
O=C(OCCNC(=O)c1cc2ccccc2oc1=O)c1cccnc1,-1,64*,2,22,3,10
CC(C)N1C(=O)C2C(C(=O)NCc3ccccc3)C3C=CC2(O3)C1C(=O)NC1CCCC1 (configuration not stated),x,-13,x,x,x,10
Oc1nc(Nc2cccc(Cl)c2)sc1/C=C1\C=Nc2ccccc21,1,-10,3,4,-1,21
O=C(CN(Cc1ccco1)C(=O)CCC(=O)Nc1ccccn1)NCc1ccco1,x,14,x,x,x,17
O=[N+]([O-])c1ccc(COc2cccc3cccnc23)cc1,-1,x,x,36*,1,x
Cc1ccc2c(c1)N(CC(=O)c1ccc(Cl)cc1)C(=O)C(C)O2 (configuration not stated),x,7,x,x,x,14
CCCC(C(=O)NCC1CCCO1)N(C(=O)CNS(=O)(=O)c1ccccc1)c1ccc(F)cc1 (configuration not stated),4,x,x,-28,-1,x
CC(Oc1ccc(Cl)cc1Cl)C(=O)Nc1ccc(N2CCOCC2)cc1 (configuration not stated),x,23,x,x,x,16
CC(Sc1nc(C(C)(C)C)cc(-c2ccccc2)c1C#N)C(=O)Nc1ccccc1 (configuration not stated),0,33,9.2*,8,-1,10
O=S(=O)(CC1CSc2nc3ccccc3n21)c1ccc2ccccc2c1 (configuration not stated),x,-99,x,x,x,5
Cc1cc(/C=C2/C(=O)NN(c3ccccc3)C2=O)c(C)n1-c1ccc(O)cc1,4,-27,9.9*,12,-4,14
O=C(c1ccco1)N1N=C(c2ccncc2)CC1(O)C(F)(F)F (configuration not stated),-3,36,3,-10,0,7
CCOC(=O)c1c(-c2ccc(CC)cc2)csc1N,x,94*,x,x,x,9
O=C(Cn1cnc2c(cnn2-c2ccccc2Cl)c1=O)Nc1ccc2c(c1)OCO2,x,-35,x,x,x,14
CCCCC(=O)N(c1ccc(C(=O)O)cc1)c1nc(-c2ccc(Cl)cc2)c(CC)s1,12,37,4,9,-1,7
COc1ccc(-c2nnc(SCC(=O)N3c4ccccc4Sc4ccccc43)o2)cc1,-3,-2,3,3,3,3
O=C(NCc1cccnc1)C1CCCN1S(=O)(=O)c1ccccc1 (configuration not stated),x,-49,x,x,x,9
COc1ccc(C(C)=O)cc1CSc1nc2cc(C(=O)O)ccc2c(=O)n1Cc1ccccc1,-2,64*,4,-1,-1,12
COc1cccc(NC(=O)CN2CCC3(CC2)CC(=O)c2ccccc2O3)c1,x,-45,x,x,x,x
CSCCC(NC(=O)c1ccc(Cl)cc1)C(=O)OCC(=O)Nc1cc(Cl)ccc1C#N (configuration not stated),22,-27,8.7*,3,-2,5
O=c1c2ccccc2nc(-c2cccs2)n1-c1cccc2ccccc12,9,62*,2,8,-3,10
